Test results published in PubChem BioAssay (NCATS).
Results filed as inconclusive are left out. Activity calls are given as the source filed them. The call rests on the fitted dose curve; in most records, active means well fitted inhibition curve with a large enough effect; inconclusive means small, poorly fitted or top-dose-only effect; inactive means flat fitted curve, though single readings scatter.

How the values were obtained:
Assay in all cases: qHTS profiling for inhibitors of Plasmodium falciparum proliferation (AID 504749); further: nearly all actives have a fitted effect of over 60% in size
Conditions in all cases: P. falciparum in erythrocytes, SYBR Green DNA, 72 h; series mostly up to 28.7 µM
CP325 = tested on: CP325
Outline: (§1)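 Fluorescence of SYBR Green-bound parasite DNA, read at 485/535 nm, served as the growth measure. Infected erythrocytes were cultured with compound 72 h; artemisinin (0.29 uM) and DMSO wells defined the normalization range.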

CP329 = tested on: CP329
Outline: as §1

CP335 = tested on: CP335
Outline: as §1

DFO2036 = tested on: DFO2036
Outline: as §1

DIV14 = tested on: DIV14
Outline: as §1

DIV17 = tested on: DIV17
Outline: as §1

DIV30 = tested on: DIV30
Outline: as §1

Dd2 = tested on: Dd2
Outline: as §1

ECU = tested on: ECU
Outline: as §1

FAB9 = tested on: FAB9
Outline: as §1
Potency means the concentration at half of the fitted maximal effect.

For Nc1ncnc2nc[nH]c12, the Potency (CP325) was “inactive”, the Potency (CP329) was “inactive” and the Potency (CP335) was “inactive”. The Potency (DFO2036) was “inactive”, the Potency (DIV14) was “inactive” and the Potency (DIV17) was “inactive”. The Potency (DIV30) was “inactive”, the Potency (Dd2) was “inactive” and the Potency (ECU) was “inactive”. For the same molecule, the Potency (FAB9) was “inactive”.
With O=[N+]([O-])c1ccc(O)c2ncccc12 the Potency (Dd2) was 12.6 µM (active).
In the case of O=S(=O)(O)c1ccc2nc(-c3ccccc3)[nH]c2c1, the Potency (CP325) is reported as “inactive”, the Potency (CP329) is reported as “inactive” and the Potency (CP335) is reported as “inactive”. For the same molecule, the Potency (DFO2036) was “inactive”, the Potency (DIV17) was “inactive” and the Potency (DIV30) was “inactive”. For the same molecule, the Potency (Dd2) was “inactive”, the Potency (ECU) was “inactive” and the Potency (FAB9) was “inactive”.
CCCCCCCCCCCCCC[N+](C)(C)C was tested, and the Potency (CP325) was 6.01 µM (active), the Potency (CP329) was 5.36 µM (active) and the Potency (CP335) was 4.26 µM (active). The Potency (DFO2036) was 4.47 µM (active), the Potency (DIV14) was 6.75 µM (active) and the Potency (DIV17) was 7.57 µM (active). The Potency (DIV30) was 6.75 µM (active), the Potency (Dd2) was 6.31 µM (active) and the Potency (ECU) was 4.47 µM (active). For the same molecule, the Potency (FAB9) was 11.2 µM (active).
With Nc1ccc2cc3ccc(N)cc3nc2c1 the Potency (CP335) was 6.01 µM (active), the Potency (DIV14) was 6.01 µM (active) and the Potency (DIV17) was 12 µM (active). For the same molecule, the Potency (FAB9) was 8.91 µM (active).
In the case of Nc1c2ccccc2nc2ccccc12, the Potency (DFO2036) is reported as 5.01 µM (active), the Potency (DIV14) is reported as 8.49 µM (active) and the Potency (DIV17) is reported as 7.57 µM (active). The Potency (DIV30) was 15.1 µM (active), the Potency (Dd2) was 12.6 µM (active) and the Potency (ECU) was 10 µM (active).
For CCCCCCCCCCCCCCCC[N+](C)(C)Cc1ccccc1, the Potency (CP325) was 9.53 µM (active), the Potency (CP329) was 10.7 µM (active) and the Potency (CP335) was 12 µM (active). For the same molecule, the Potency (DFO2036) was 2.82 µM (active), the Potency (DIV14) was 8.49 µM (active) and the Potency (DIV17) was 8.49 µM (active). For the same molecule, the Potency (DIV30) was 15.1 µM (active), the Potency (ECU) was 3.16 µM (active) and the Potency (FAB9) was 10 µM (active).
For CC(NCCC(c1ccccc1)c1ccccc1)c1ccccc1 (configuration not stated), the Potency (CP325) was 15.1 µM (active), the Potency (CP335) was 4.78 µM (active) and the Potency (DIV14) was 5.36 µM (active). For the same molecule, the Potency (DIV17) was 6.01 µM (active), the Potency (DIV30) was 8.49 µM (active) and the Potency (Dd2) was 8.91 µM (active). For the same molecule, the Potency (ECU) was 7.94 µM (active).
With O=C(Nc1ccc(Cl)cc1)Nc1ccc(Cl)c(Cl)c1 the Potency (CP325) was 4.26 µM (active), the Potency (CP329) was 8.49 µM (active) and the Potency (CP335) was 3.38 µM (active). The Potency (DFO2036) was 2.82 µM (active), the Potency (DIV14) was 1.35 µM (active) and the Potency (DIV17) was 0.953 µM (active). For the same molecule, the Potency (DIV30) was 1.69 µM (active), the Potency (ECU) was 3.55 µM (active) and the Potency (FAB9) was 5.01 µM (active).
With CCCCCCCCCCCCCCCC[n+]1ccccc1 the Potency (CP325) was 5.36 µM (active), the Potency (CP329) was 7.57 µM (active) and the Potency (CP335) was 6.75 µM (active). The Potency (DFO2036) was 5.62 µM (active), the Potency (DIV14) was 6.75 µM (active) and the Potency (DIV17) was 6.75 µM (active). The Potency (DIV30) was 13.5 µM (active), the Potency (Dd2) was 10 µM (active) and the Potency (ECU) was 7.08 µM (active).
In the case of CN1CCCN(C(c2ccccc2)c2ccc(Cl)cc2)CC1 (configuration not stated), the Potency (CP335) is reported as 12 µM (active), the Potency (DIV14) is reported as 1.69 µM (active) and the Potency (DIV17) is reported as 1.51 µM (active).
With CN1CCC(Nc2ncc3ncnc(Nc4ccc(F)c(Cl)c4)c3n2)CC1 the Potency (CP335) was 9.53 µM (active), the Potency (DIV14) was 10.7 µM (active) and the Potency (DIV17) was 8.49 µM (active). For the same molecule, the Potency (Dd2) was 7.94 µM (active) and the Potency (ECU) was 12.6 µM (active).
